ST2 IL33 inh – IL1RL1 inhibition; Q01638; AlphaLISA ST2-Fc/biotin-IL-33 interaction, 1 h; inhibition, % for hits at 17 µM; hit rate 2.3% among 78,000; in the data active = inhibition above about 30%
Target sequence (Q01638 whole entry, looked up): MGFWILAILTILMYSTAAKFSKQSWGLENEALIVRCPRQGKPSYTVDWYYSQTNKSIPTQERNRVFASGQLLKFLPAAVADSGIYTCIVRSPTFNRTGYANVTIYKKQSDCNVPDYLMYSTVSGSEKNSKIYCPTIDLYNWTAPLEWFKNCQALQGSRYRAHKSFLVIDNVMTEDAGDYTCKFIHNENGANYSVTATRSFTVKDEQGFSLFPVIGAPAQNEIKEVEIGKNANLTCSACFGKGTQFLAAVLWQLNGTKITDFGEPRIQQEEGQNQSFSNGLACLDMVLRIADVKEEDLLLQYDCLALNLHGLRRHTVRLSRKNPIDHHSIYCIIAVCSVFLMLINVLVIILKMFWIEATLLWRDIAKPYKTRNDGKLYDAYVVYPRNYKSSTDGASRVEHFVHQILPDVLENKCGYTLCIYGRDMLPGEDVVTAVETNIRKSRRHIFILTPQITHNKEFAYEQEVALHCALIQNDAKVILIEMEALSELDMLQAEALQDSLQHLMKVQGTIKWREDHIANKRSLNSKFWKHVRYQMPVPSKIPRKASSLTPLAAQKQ
Of the large screens only hits and unclear results are named; the others gave an inactive call. Shown is part of a subset that was picked to be rich in hits.

NN(Cc1ccccc1)c1ccccc1	ST2 IL33 inh 37%
Oc1oc(-c2ccccc2)nc1C=Nc1ccc(Br)cn1	none
COc1cc(-c2nc(C=C3C(C)=Nc4ccccc43)c(O)o2)cc(OC)c1OC	ST2 IL33 inh 34%
CN(C)c1nc(Oc2ccc(/C=N\O)cc2)nc(N(C)C)n1	none
CC1CCC2C(C1)c1sc(=O)[nH]c1SC2(C)C (stereo not drawn)	none
CN1C[C@@H](NC(=O)COc2ccccc2)C[C@H]1c1nc(-c2cccnc2)no1	ST2 IL33 inh 65.0%
COCCN1CCN(C(=O)CC2C(=O)NCCN2Cc2ccoc2)CC1 (stereo not drawn)	none
C=CCSC(C)C(=O)Nc1ccccc1Sc1c(C)n[nH]c1C (stereo not drawn)	none
Cc1ccccc1OCC(O)Cn1ccnc1C (stereo not drawn)	none
O=C1CCCCCN1CCC(=O)N1CCC2(CCCN(Cc3ccc(F)cc3)C2)C1 (stereo not drawn)	none
NCCc1cccc(-c2cc(NCc3ccccn3)nc3[nH]ccc23)c1	ST2 IL33 inh 35%
Cc1cc(-c2ccccc2)c(C#N)c(N)n1	none
CCN1CCN(C(=O)c2cn(CC)c(=O)c3cc(OC)c(OC)cc23)CC1	none
COc1cccc(-c2nc3cc(N=Cc4cccc(OC)c4O)ccc3o2)c1	none
Cc1ccc(S(=O)(=O)N2CCN(c3nc(C)cc(N4CCCCC4)n3)CC2)cc1	none
CCCN(CCC)CCNC(=O)C1c2ccccc2C(=O)N(C)C1c1cccs1 (stereo not drawn)	none
NC(=O)c1cc2cc(Br)ccc2oc1=Nc1ccccc1	ST2 IL33 inh 33.0%
CN(C)C(=O)c1ccccc1-c1cccc(Cl)c1	none
CCN(CC)CCCNC(=O)C1CCC(=O)N1Cc1ccc(C)cc1 (stereo not drawn)	none
O=C1CC(Cc2ccc(Cl)cc2)C(=O)N1c1cccc(Cl)c1 (stereo not drawn)	none
O=C(c1ccc(Cl)cc1Cl)N1CCCN(C(=O)c2ccc(Cl)cc2Cl)CC1	none
O=C(c1ccccc1)C1CCCCC1S(=O)(=O)O (stereo not drawn)	none
Oc1oc(-c2ccccc2F)nc1C=Nc1cc(Cl)c(Cl)cc1Cl	none
CCN1CCN(C(=O)c2cc(Cl)ccc2OC)CC1	none
Cn1c([C@H]2CCN(Cc3ccc(S(C)(=O)=O)cc3)C2)nc2ccccc21	none
CCN1/C(=c2/sc3nc4ccccc4n3c2=O)Sc2ccc(OC)cc21	none
O=C(Nc1cccc(-c2ccco2)c1)C1CCN(Cc2cccn2-c2ccccn2)CC1	ST2 IL33 inh 32.0%
CCc1nnc(NC(=O)CSc2ncn[nH]2)s1	none
CC1CCN(C(=O)c2cn(C)c(=O)c3c2c2ccccc2n3C)CC1	none
COc1ccc(/C=C2\C=C(c3ccc(Cl)cc3)OC2=O)c(C)c1	none
Cc1ccccc1C1=N/C(=C\c2cccc(F)c2)C(=O)O1	none
Nc1ccc(N)c2c1C(=O)c1c(N)ccc(N)c1C2=O	ST2 IL33 inh 94%
Cc1cccc(/C=C2\N=C(c3ccccc3[N+](=O)[O-])OC2=O)c1	none
Cn1cc(CN2CCN(C(=O)c3ccco3)CC2)c(-c2ccc3c(c2)OCCO3)n1	none
O=C(Nc1cccc(F)c1)N1Cc2[nH]cnc2C[C@H]1c1nc(-c2ccc3ccccc3c2)no1	none
O=C(Cc1ccc(F)cc1)NCCN1CCOCC1	none
CNC(=O)CC(C)N(C)Cc1cccc(OC)c1O (stereo not drawn)	none
COc1ccccc1N=c1sc(C2=c3ccccc3=NC2=O)c(O)n1-c1ccccc1OC	ST2 IL33 inh 36%
O=C(CN1C(=O)CCSc2ccccc21)Nc1ccc(Br)cc1	none
O=S1(=O)c2cccc3cccc(c23)N1Cc1ccccc1Cl	none
COc1cccc(CC2CN(C(=O)CCn3c(C)cccc3=O)CCO2)c1 (stereo not drawn)	none
O=C(O)CCCNC(=O)c1ccc(Cl)cc1	none
CC1(C(=O)NC2CCCC2)CCC(=O)N1Cc1ccco1 (stereo not drawn)	none
CCn1cnc2cc(NCc3ccc(OC)c(OC)c3)ccc21	none
Cc1ccc(CSC2=NCCN2C(=O)c2ccccc2)cc1	none
COc1ccc(C2SCC(=O)N2c2cccc(C(=O)O)c2)cc1 (stereo not drawn)	none
Cc1ccc(C2=N/C(=C\c3cccc([N+](=O)[O-])c3)C(=O)O2)cc1[N+](=O)[O-]	none
CN(C(=O)c1cn(-c2ccc(Cl)cc2)c(=O)c2ccccc12)c1ccc(Cl)cc1	none
Cc1sc2ncnc(Nc3ccccc3Cl)c2c1C	none
CC(C)c1nnc(NC(=O)c2ccc(Br)cc2)s1	none
COc1ccc(NC(=O)O[C@@H]2CO[C@H]3[C@@H]2OC[C@@H]3NC(=O)Nc2cccc(C#N)c2)cc1	ST2 IL33 inh 66%
O=[N+]([O-])c1cc(C=Nc2cccc(I)n2)ccc1Br	none
COc1ccc(/C=C2/C(=O)c3ccc(C(=O)O)cc3C2=O)cc1OC	none
CC(=O)Nc1cccc(N(C)C)c1	none
O=C1NC(=Nc2cccc(Br)c2)SC1(CO)CO	none
COc1ccc(CN[C@H]2C[C@H]3C(=O)NC[C@@H](CCC(=O)N4CCN(c5ccccn5)CC4)N3C2)cc1	none
COc1ccc(-n2cccn2)c(C2CC(=O)Nc3[nH]ncc32)c1 (stereo not drawn)	none
COc1ccccc1CN1CCCCCC1	none
O=C(CCc1cccs1)NCc1cccnc1N1CCOCC1	none
CCOc1ccc(/C=C2\N=C(SC)SC2=O)cc1	ST2 IL33 inh 44%
CN(C)c1ccc(/C=C2\N=C(c3ccccc3)OC2=O)cc1Br	ST2 IL33 inh 41%
O=C(c1ccco1)N1CCN(Cc2cccn2-c2ncccn2)CC1	none
c1cnn(Cc2ccc(CN3CCC4(CCNCC4)C3)cc2)c1	none
CC(=O)Nc1ccc(/C=C2/SC(=Nc3ccccc3)NC2=O)cc1	ST2 IL33 inh 31%
COc1ccccc1C(=O)Nc1cccc(-c2nc3ncccc3o2)c1	none
O=C(CNC(=O)c1cccs1)NCc1ccco1	none
O=S(=O)(c1ccc([C@@H]2Nc3ccc(Br)cc3[C@@H]3C=CC[C@@H]32)cc1)N1CCOCC1	none
CN1CCCN(Cc2cccc(Cl)c2Cl)CC1	none
CCOC(=O)Oc1ccc2c(c1)oc(=O)c1ccccc12	none
CCCCOc1ccc(C(=O)N(c2cc(C)cc(C)c2)C2C=CS(=O)(=O)C2)cc1 (stereo not drawn)	none
Fc1ccc(Nc2cccc3nccnc23)cc1	ST2 IL33 inh 49%
Cc1ccc(C)c(NC(=O)CC(=O)NCc2cc(-c3ccccn3)no2)c1	none
N#C/C(=C\c1ccc(O)cc1O)c1nc2ccccc2[nH]1	none
CN=C1S/C(=C\c2cn(CC(=O)O)c3ccccc23)C(=O)N1C	none
CCOc1ccc(C2CC(c3ccccc3Cl)Nc3nc(N)nn32)cc1 (stereo not drawn)	none

Compound activity: PubChem, Paczesny and Yang Labs, IUPUI and University of Michigan
